# Inconclusive results are not listed. Where a call stands in place of a potency, no number is given. Unmarked numbers belong to inactive results. The source made the active and inactive calls. Unless noted, the call rests on the fitted dose curve; in most records, active means well fitted curve in the direction sought with a large enough effect; inconclusive means small, poorly fitted or top-dose-only effect, or another doubt; inactive means no such curve, though single readings can be large; an effect the other way counts as inactive or inconclusive.
# Legend:
# Papain (Carica papaya) = Papain (Carica papaya) (UniProt P00784); assay: Primary qHTS assay for inhibitors of the protease papain (AID 1645873);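 further: papain turnover of Z-FR-AMC read as the AMC fluorescence gain over 10 min; series mostly up to about 50 µM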
# [1] = Cytotoxicity counterscreen for inhibitors of SARS-CoV-2 cell entry (AID 1645845; calls by dose curve; further: nearly all actives have a fitted effect of over 50% in size); settings: outcome: dose series up to 57.1 µM unless noted
# In short: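 Expi293F/hACE2 cells seeded overnight; cpd pin-transferred in DMSO, 1 h preincubation, + media, 48 h 37 C 5% CO2; ATPLite 1step luminescence; normalized to cells and no cells.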
# [2] = Primary qHTS for inhibitors of nuclear receptor binding SET domain protein 2 (NSD2) in an isogenic RCH-ACV NSD2 p.E1099K mutant (9B) (AID 1645876); further: nearly all actives have a fitted effect of over 70% in size; further: potency means the concentration at half of the fitted maximal effect
# [3] = Primary qHTS for inhibitors of nuclear receptor binding SET domain protein 2 (NSD2) in an RCH-ACV wild type WT cells (2C) (AID 1645877); further: nearly all actives have a fitted effect of over 70% in size; further: potency means the concentration at half of the fitted maximal effect
# [4] = VSVG counterscreen qHTS to identify inhibitors of SARS-CoV-2 cell entry (AID 1645847; calls by dose curve; further: potency means the concentration at half of the fitted maximal effect; nearly all actives have a fitted effect of over 65% in size); settings: VSV-G pseudotyped particle entry, luciferase
# In short: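 Expi293F/hACE2 cells, overnight plating; cpd 1 h, 37C/5% CO2; + VSV-G PP (MLV pseudotyping), 48 h; supernatant removed, Bright-Glo luciferase read. Norm: VSV-G PP and bald PP wells.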
# Chain of Papain (Carica papaya) (P00784 whole entry, looked up): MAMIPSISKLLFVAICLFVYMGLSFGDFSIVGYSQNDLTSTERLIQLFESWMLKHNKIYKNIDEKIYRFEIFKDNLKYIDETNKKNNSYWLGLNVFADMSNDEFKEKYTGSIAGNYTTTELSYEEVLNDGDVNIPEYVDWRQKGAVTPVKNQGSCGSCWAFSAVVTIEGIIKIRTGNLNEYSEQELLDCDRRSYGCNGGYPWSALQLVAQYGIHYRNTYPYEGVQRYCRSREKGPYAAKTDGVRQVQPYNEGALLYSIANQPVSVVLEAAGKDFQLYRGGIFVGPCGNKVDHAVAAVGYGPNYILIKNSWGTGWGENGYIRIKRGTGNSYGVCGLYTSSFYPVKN
compound,measurement,setting,value
C=CCN1CCC23c4c5ccc(O)c4O[C@H]2C(=O)CC[C@@]3(O)C1C5 (stereo partly drawn),Potency,Papain (Carica papaya),inactive
CCOc1ccc2c3c1O[C@H]1[C@@H](O)C=C[C@H]4[C@@H](C2)N(C)CC[C@@]341,outcome,[1],inactive
Ic1ccccc1CNC1C2CCN(CC2)C1C(c1ccccc1)c1ccccc1 (stereo not drawn),Potency,Papain (Carica papaya),inactive
[Cl-].[Cl][Pt].[NH2-].[NH2-].c1ccncc1,Potency,Papain (Carica papaya),inactive
CC1(C(=O)O)C2CCC(O2)C1(C)C(=O)O (stereo not drawn),Potency,Papain (Carica papaya),inactive
C=CCN1C[C@@H](C)N([C@H](c2ccc(C(=O)N(CC)CC)cc2)c2cccc(OC)c2)C[C@@H]1C,Potency,Papain (Carica papaya),inactive
CC(N)Cc1ccc(O)cc1 (stereo not drawn),outcome,[1],inactive
CC(N)Cc1c[nH]c2ccc(O)cc12 (stereo not drawn),Potency,Papain (Carica papaya),inactive
O=C1C[C@@H]2OCC=C3CN4CC[C@]56c7ccccc7N1[C@H]5[C@H]2[C@H]3C[C@H]46,outcome,[1],inactive
same,Potency,[2],inactive
same,Potency,[3],inactive
CN(C(=O)Cc1ccc(Cl)c(Cl)c1)C(CN1CCCC1)c1cccc(OCC(=O)O)c1 (stereo not drawn),Potency,Papain (Carica papaya),inactive
CC(N)[C@H](O)c1ccc(O)c(O)c1 (stereo partly drawn),Potency,Papain (Carica papaya),inactive
CC(=O)c1c(O)c(C)c(O)c(Cc2c(O)c3c(c(C(=O)/C=C/c4ccccc4)c2O)OC(C)(C)C=C3)c1O,outcome,[1],inactive
same,Potency,Papain (Carica papaya),inactive
same,Potency,[2],inactive
same,Potency,[3],inactive
CCCN(CCC)C1CCc2cccc(O)c2C1 (stereo not drawn),Potency,Papain (Carica papaya),inactive
CCCC[N+]1(C)C2CC(OC(=O)[C@H](CO)c3ccccc3)CC1C1OC12 (stereo partly drawn),Potency,Papain (Carica papaya),inactive
C/C(=C\c1csc(C)n1)[C@@H]1C[C@@H]2O[C@]2(C)CCC[C@H](C)[C@H](O)[C@@H](C)C(=O)C(C)(C)[C@@H](O)CC(=O)O1,outcome,[1],inactive
same,Potency,[4],34.1 nM (active)
same,Potency,[2],6.6 nM (active)
same,Potency,[3],5.9 nM (active)
C[C@]12CC[C@H]3[C@@H](CC[C@@]45O[C@@H]4C(O)=C(C#N)C[C@]35C)[C@@H]1CC[C@@H]2O,outcome,[1],inactive
same,Potency,[2],16600 nM (active)
same,Potency,[3],13200 nM (active)
COc1cc2c(cc1OC)[C@@]13CCN4CC5=CCO[C@H]6CC(=O)N2[C@H]1[C@H]6[C@H]5C[C@H]43,outcome,[1],inactive
same,Potency,[2],inactive
same,Potency,[3],inactive
Nc1cc2c(ncn2CCOCP(=O)(O)O)c(=O)[nH]1,Potency,Papain (Carica papaya),inactive
C[C@@H]([C@H](O)c1ccccc1)N(C)C,outcome,[1],inactive
O=C(O)C(Cl)(Cl)Cl,outcome,[1],inactive
Oc1ccc2c3c1O[C@H]1c4[nH]c5ccccc5c4C[C@@]4(O)C(C2)N(CC2CC2)CCC314 (stereo partly drawn),Potency,Papain (Carica papaya),inactive
O=[N+]([O-])c1ccc2nc(N3CCNCC3)ccc2c1,Potency,Papain (Carica papaya),inactive
Clc1cc(I)cc(Cl)c1NC1=NCCN1,Potency,Papain (Carica papaya),inactive
O=C1/C(=C/c2ccccc2)C[C@@]2(O)[C@H]3Cc4ccc(O)c5c4[C@@]2(CCN3CC2CC2)[C@H]1O5,Potency,Papain (Carica papaya),inactive
C=CC[C@]1(O)CC[C@H]2[C@@H]3CCC4=CCCC[C@@H]4[C@H]3CC[C@@]21C,outcome,[1],inactive
COc1ccc2c(c1)C13CCCCC1C(C2)N(C)CC3 (stereo not drawn),Potency,Papain (Carica papaya),inactive

# From PubChem BioAssay (NCATS)
